Compound activity deposited in PubChem by National Center for Advancing Translational Sciences (NCATS).
D3 antag: antagonists of human D3 dopamine receptor; D3R cells, DiscoveRx beta-arrestin luminescence, antagonist mode; stronger effect = lower value; max response, negative = inhibition, %; 2.5% of 360,000 active; P35462; in the data active = max response below about -50%; inconclusive = no clear call, values can overlap the other calls
Target sequence (P35462 whole entry, looked up): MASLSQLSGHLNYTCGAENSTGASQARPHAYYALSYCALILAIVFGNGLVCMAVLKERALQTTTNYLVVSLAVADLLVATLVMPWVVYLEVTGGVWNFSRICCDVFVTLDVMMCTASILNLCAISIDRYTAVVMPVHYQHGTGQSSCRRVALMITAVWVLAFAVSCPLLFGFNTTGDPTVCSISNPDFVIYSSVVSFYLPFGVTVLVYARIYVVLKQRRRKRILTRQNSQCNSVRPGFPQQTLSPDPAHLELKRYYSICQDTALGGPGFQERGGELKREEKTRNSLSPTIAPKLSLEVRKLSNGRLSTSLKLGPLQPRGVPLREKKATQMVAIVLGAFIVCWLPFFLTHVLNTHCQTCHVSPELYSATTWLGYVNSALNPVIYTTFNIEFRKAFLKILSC
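Cells expressing the human receptor were seeded at 1500 cells/well, incubated overnight at 37 degrees C in 5% CO2, then exposed to library compounds with dopamine controls for 90 minutes at 37 degrees C before luminescent detection.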
uPA surface inh: inhibitors of cell surface uPA generation | cell surface uPA generation assay, qHTS | Potency, µM (doses to about 38.3 µM), usual class: inhibitors | 0.31% of 330,000 active; active = well fitted inhibition curve with a large enough effect; inconclusive = small, poorly fitted or top-dose-only effect; inactive = no such curve, though single readings can be large or run the other way; tested in mouse RAW 264.7 cells; also: nearly all actives have a fitted effect of over 55% in size
RGS4 inh: blocks human RGS4-accelerated GTP hydrolysis; P49798; Transcreener GDP fluorescence polarization, RGS4-accelerated GTP hydrolysis; Potency, µM (doses to about 114 µM), usual class: inhibitors; 0.039% of 390,000 active; AID 504845; active = well fitted inhibition curve with a large enough effect; inconclusive = small, poorly fitted or top-dose-only effect; inactive = no such curve, though single readings can be large or run the other way; also: nearly all actives have a fitted effect of over 75% in size
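MLSMR compounds (23 nl, pin-transferred) preincubated 10 min at room temperature with a 500nM (2x) first reagent, then RGS4 at 900nM (2x) plus Transcreener GDP mix added; fluorescence polarization (620/688 nm) read before and after 90 min at 30 °C.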
D3 ag: D3 dopamine receptor (human) agonism; D3R DiscoveRx beta-arrestin cells, luminescence, 90 min; max activation, %; 0.58% of 410,000 active; AID 652048; in the data active = max activation above about 30%
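Cells at 1500/well, incubated overnight, then treated with pinned compounds (dopamine as control) for 90 min at 37 degrees C. DiscoveRx reagent added for 30 - 60 minutes at room temperature; luminescence read.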
A number is an active result; . = inactive; ? = inconclusive; / = no result shown. A selection: hits, their analogues and other compounds. The true share with any hit is near 3.1%.

SMILES | D3 antag | uPA surface inh | RGS4 inh | D3 ag
Cc1c(-c2csc(N)n2)cnn1C | . | . | . | 42
COc1ccc(S(=O)(=O)N2CCOCC2)cc1C(=O)NCc1c(C)nn(Cc2ccccc2)c1C | . | . | . | .
CC(Sc1nnc(C2CC2)n1C)C(=O)Nc1ccc(N2CCOCC2)cc1 (configuration not stated) | . | . | . | .
COc1ccccc1N1CCN(CCCNc2cc(=O)n(C)c(=O)n2C)CC1 | -62 | / | . | .
O=C(CO/N=C1\CCCc2nonc21)Nc1ccc(Br)cc1 | -83 | . | . | .
N#CC(c1ccccc1)c1ccc2c(C(F)(F)F)cc(C(F)(F)F)nc2n1 (configuration not stated) | -80 | . | . | .
COc1ccc2[nH]c(=O)c(CN(Cc3ccco3)C(=O)c3ccccc3)cc2c1 | -88 | . | . | .
O=c1n(Cc2ccc([N+](=O)[O-])cc2)c2ccccc2c2nc(-c3ccccc3)nn12 | / | / | . | 53
NC(=O)c1ccccc1NC(=O)Cn1nc(Cc2cccnc2)c2ccccc2c1=O | / | / | . | .
COc1ccc2c(c1OC)C(Cc1ccccc1)N1CCc3cc4c(cc3C1C2)OCO4 (configuration not stated) | / | / | . | /
CC(=O)Nc1ccc(NC(=O)c2ccc(CN3CCc4ccccc4C3)cc2)cc1 | -55 | . | . | .
Nc1nc(NC2CC2)c2ncn([C@@H]3C=C[C@@H](CO)C3)c2n1 | / | / | / | .
COc1ccc(CN2CCCC(N3CCN(c4ccc(OC)cc4)CC3)C2)cc1 (configuration not stated) | -58 | . | . | .
CC1(C)Cc2nc3sc4c(=O)n(Cc5ccccc5)cnc4c3cc2CS1 | -66 | . | . | .
O=[N+]([O-])c1ccc(N=Nc2ncc[nH]2)cc1 | -111 | ? | . | .
CCCCC(CC)CNC(=O)Cc1ccc(-n2c(=O)[nH]c3ccccc3c2=O)cc1 (configuration not stated) | / | / | . | .
O=C(NCc1ccccc1)OCCN1CCN(Cc2ccccc2)CCC1=O | -68 | . | . | .
CCn1cc(C(=O)N[C@H](C(=O)NCCO)C(C)C)c(=O)c2cc3c(cc21)OCO3 | . | . | . | 51
CCn1cc(C(=O)N2CCN(c3cccc(C)c3C)CC2)c2cc(OC)c(OC)cc2c1=O | / | / | . | .
O=C(O)c1ccc(S(=O)(=O)c2ccc3c(c2)C(=O)N(NC(=O)c2ccncc2)C3=O)cc1 | -56.4 | . | . | .
O=C(N/C(=C/c1ccc(Cl)cc1)c1nc2ccccc2[nH]1)c1ccco1 | . | . | . | .
COc1cc(C(=O)OCCCN2CCCN(CCCOC(=O)c3cc(OC)c(OC)c(OC)c3)CC2)cc(OC)c1OC | -92 | . | ? | .
Cc1ccc(NC(=O)NCCOCCn2c(=O)oc3ccccc32)cc1F | / | / | . | .
C[C@H](Cc1ccc(O)c(O)c1)[C@@H](C)Cc1ccc(O)c(O)c1 | / | / | 15µM | .
COc1ccc(NC(=O)CN2CCCCC2)cc1S(=O)(=O)N1CCCCC1 | . | . | . | .
SMILES | D3 antag | uPA surface inh | RGS4 inh | D3 ag
CN(C)c1cc[n+](CC(=O)Nc2cc(C(F)(F)F)ccc2Cl)cc1 | -59 | . | . | .
CC(C)OC(=O)c1ccc(NCc2cc(O)ccc2O)cc1 | ? | . | . | .
CCCS(=O)(=O)c1nc(S(=O)(=O)c2ccc(C)cc2)c(N2CCN(CCO)CC2)s1 | -91 | . | . | .
Cc1ccsc1C1C(C#N)=C(N)Oc2n[nH]c(C)c21 (configuration not stated) | . | . | . | .
Cc1ccc(NC(=O)CNC(C)c2ccccc2)cc1 (configuration not stated) | ? | . | . | .
CCN1CCN(c2nc(Nc3ccccc3)nc(N)c2[N+](=O)[O-])CC1 | . | . | . | .
O=[N+]([O-])c1ccc(O)c(/C=N/NC(=S)Nc2ccc(Cl)cc2Cl)c1 | ? | . | . | .
COc1cc(OC)c(NC(=O)N2CCc3cc(S(=O)(=O)N4CCC(C)CC4)ccc32)cc1Cl | / | / | . | .
COC(=O)c1cccc(NC(=O)CN2CCN(Cc3ccccc3)CC2)c1 | -50 | . | . | .
CCCOc1ccc(C(=O)OCC(=O)c2c(N)n(C)c(=O)n(C)c2=O)cc1OCC | . | . | . | .
COc1ccc(CN2CCC(C(=O)c3ccc(F)cc3)CC2)cc1 | -120 | . | . | .
